Among the test systems are SN12C renal; UO-31 renal; TK-10 renal; ACHN renal; A498 renal; CCRF-CEM leukemia; MOLT-4 leukemia; SR leukemia; CAKI-1 renal.
Common to all, as to assay: NCI-60 one-dose screen, 48 h (100 = growth as untreated, 0 = no growth, -100 = all killed)
Conditions in all cases: 10 µM

This is part of a sample that, as a whole, favours compounds with a hit. Of some 83,000 tested, about 20% had one in any assay.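 Compound tested at a single concentration for 48 hours in 96-well plates; a percent growth value below 10 was scored as active.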 A number with no mark means an inactive call. Calls of active or inactive are those of the source.

`O=[N+]([O-])c1ccc(N/N=C/c2cccc3ccccc23)nc1`: the growth with SN12C renal is 103%; with UO-31 renal, 86.9%; with TK-10 renal, 100%; in the assay on ACHN renal, 91.8%; in the assay on A498 renal it was 106%; with CCRF-CEM leukemia, 14.9%. Besides, the results for the growth with MOLT-4 leukemia and in the assay on SR leukemia were 57.3% and 79.4%, respectively.
In the case of `CN(C)CCS(=O)(=O)CCN(C)C`, the growth is 97.2% in the assay with SN12C renal; 113% in the assay on UO-31 renal; 103% with TK-10 renal; 112% in the assay with CAKI-1 renal; 96% in the assay with A498 renal; 102% in the assay on CCRF-CEM leukemia. In the assay on MOLT-4 leukemia, the growth was 104%.
With `N#Cc1cccc(OCc2nc(N)nc(N)c2-c2ccc(Cl)c(Cl)c2)c1`, the growth in the assay on SN12C renal was 33.3%; in the assay with UO-31 renal it was 33.6%; in the assay with TK-10 renal, 46.1%; in the assay on ACHN renal it was 17.7%; in the assay with CAKI-1 renal, 10.5%; in the assay on A498 renal, 53.5%. In addition, the growth is 32.7% with MOLT-4 leukemia and 18.1% in the assay on SR leukemia.
Regarding `CCCC(F)C(=O)O` (stereo not given), the growth with SN12C renal is 100%; with UO-31 renal, 77.7%; in the assay with TK-10 renal, 98%; in the assay on CAKI-1 renal, 86.2%; in the assay on A498 renal, 98.5%; in the assay with CCRF-CEM leukemia, 94.5%. In addition, the growth in the assay with MOLT-4 leukemia was 93%; with SR leukemia it was 91.2%.
`CC(=O)CSC(C)=O`: the growth with SN12C renal was 100%; in the assay with UO-31 renal, 91.3%; in the assay with TK-10 renal, 122%; in the assay on ACHN renal, 97.8%; with CAKI-1 renal, 91.6%; with A498 renal, 99.1%. Besides, the growth with MOLT-4 leukemia is 105%.
Turning to `Cc1ncc(-c2ccoc2)c(NC2CCCCCC2)n1`, the growth in the assay with SN12C renal is 98.5%; in the assay on UO-31 renal, 71.7%; in the assay with TK-10 renal, 109%; in the assay with ACHN renal, 99.6%; in the assay on CAKI-1 renal it was 94.4%; in the assay on A498 renal it was 105%. Moreover, the growth in the assay on MOLT-4 leukemia is 84%; in the assay on SR leukemia, 96.1%.
Turning to `CN(CCc1ccccn1)c1ccccc1`, the growth is 104% in the assay with SN12C renal; 97.9% in the assay on UO-31 renal; 104% with TK-10 renal; 102% in the assay on ACHN renal; 109% with A498 renal; -0.411% (active) with CCRF-CEM leukemia. In addition, the figures for the growth in the assay on MOLT-4 leukemia and in the assay with SR leukemia were 59.9% and 87.5%, respectively.
Regarding `Clc1ccc(Sc2nc(NC3CC3)nc(Sc3ccc(Cl)cc3)n2)cc1`, the growth was 88.5% in the assay with SN12C renal; 62.3% in the assay on UO-31 renal; 112% with TK-10 renal; 51.9% in the assay on CAKI-1 renal; 83.9% in the assay on A498 renal; 76.4% in the assay with CCRF-CEM leukemia. In addition, the growth was 43.8% in the assay with MOLT-4 leukemia and 67.3% with SR leukemia.
Take `COc1ccc(S(=O)(=O)Nc2c(/C=C\c3cc(OC)c(OC)c(OC)c3)ccc(OC)c2O)cc1`: the growth with SN12C renal was 20.9%; in the assay on UO-31 renal it was 39.9%; in the assay on TK-10 renal it was 39.9%; with ACHN renal, 22.7%; in the assay on CAKI-1 renal, 32.9%; in the assay with A498 renal, -19.9% (active). In addition, the growth in the assay on MOLT-4 leukemia is 8.7% (active); with SR leukemia it was 10.5%.
As for `CCOCC(=O)C(C#N)c1ccc(Cl)c(Cl)c1` (stereo not given), the growth in the assay with SN12C renal was 97.8%; with UO-31 renal, 82.8%; in the assay on TK-10 renal, 105%; in the assay on ACHN renal, 91.3%; in the assay with CAKI-1 renal it was 90%; in the assay on A498 renal, 91.6%. The growth in the assay on MOLT-4 leukemia was 101%; in the assay on SR leukemia, 88.2%.
Take `COc1ccc(-n2c(SCc3cc(OC)c(OC)c(OC)c3)nc3ccc(C)cc3c2=O)cc1`: the growth was 82.2% in the assay with SN12C renal; 47.2% in the assay with UO-31 renal; 94.2% in the assay with TK-10 renal; 66.7% in the assay with ACHN renal; 54.2% in the assay on CAKI-1 renal; 38% in the assay on A498 renal. Also, the growth is 56% with MOLT-4 leukemia and 23% with SR leukemia.
Consider `O=C(O)c1ccc(P(=O)(O)O)c([N+](=O)[O-])c1`, for which the growth in the assay with SN12C renal was 101%; with UO-31 renal it was 86%; in the assay with TK-10 renal it was 108%; in the assay with ACHN renal, 103%; in the assay on CAKI-1 renal it was 94.7%; in the assay on A498 renal, 93.9%. In addition, the growth is 111% in the assay with MOLT-4 leukemia and 87.7% in the assay on SR leukemia.
For the molecule `N#CCCN1C/C(=C/c2ccc(Br)cc2)C(=O)/C(=C/c2ccc(Br)cc2)C1`, the growth with SN12C renal was -51.2% (active); with UO-31 renal, -91.3% (active); in the assay with TK-10 renal it was -29.1% (active); in the assay on CAKI-1 renal, -7.84% (active); in the assay with A498 renal it was -39.7% (active); in the assay on CCRF-CEM leukemia, -5.67% (active). Moreover, the growth in the assay on MOLT-4 leukemia was 2.26% (active); in the assay on SR leukemia it was -17.3% (active).
For `COc1cc(Nc2ccnc(NCCNc3ccnc4cc(Cl)ccc34)n2)cc(OC)c1`, the growth was 52% in the assay with SN12C renal; 37% in the assay with UO-31 renal; 48.3% in the assay on TK-10 renal; 30.7% in the assay with ACHN renal; 40.8% in the assay with CAKI-1 renal; 39.9% in the assay on A498 renal. The growth in the assay on MOLT-4 leukemia is 15.3%.
As for `Cc1cccc(C)c1NC(=O)c1sc2nc3c(cc2c1N)C(=O)CCC3`, the growth with SN12C renal is 90.1%; in the assay on UO-31 renal it was 79.5%; with TK-10 renal it was 88.7%; in the assay with CAKI-1 renal, 52%; in the assay with A498 renal, -8.11% (active); in the assay on CCRF-CEM leukemia, 66.5%. Also, the values for the growth with MOLT-4 leukemia and in the assay on SR leukemia were 96.2% and 69.1%, respectively.
`Cc1ccc(C(=O)N2C/C(=C/c3ccccc3)C(=O)/C(=C/c3ccccc3)C2)cc1`: the growth in the assay with SN12C renal is 79.5%; in the assay on UO-31 renal, 56.6%; in the assay with TK-10 renal it was 96.7%; in the assay with ACHN renal, 72.6%; in the assay with CAKI-1 renal it was 63.2%; in the assay on A498 renal, 71.7%. For the same molecule, the growth in the assay on MOLT-4 leukemia was 32.6%; in the assay with SR leukemia, -12.4% (active).

The values above are taken from PubChem BioAssay (NCI).
